SENP8 block-1 – blocks the human protease SENP8. AID 2540. purified SENP8, Z-RLRGG-aminoluciferin cleavage, luminescence. hit rate 1.2% among 330,000. inhibition, % at 10 µM; in the data active = inhibition above about 50%
Target sequence (Q96LD8 whole entry, looked up): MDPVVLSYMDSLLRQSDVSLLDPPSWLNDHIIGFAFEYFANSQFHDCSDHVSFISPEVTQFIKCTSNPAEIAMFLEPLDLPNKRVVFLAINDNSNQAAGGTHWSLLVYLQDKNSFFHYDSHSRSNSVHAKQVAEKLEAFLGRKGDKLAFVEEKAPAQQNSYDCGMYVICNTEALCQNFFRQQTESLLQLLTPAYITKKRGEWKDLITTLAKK
EBI2 antag – antagonists of human EBI2 receptor | hit rate 0.81% among 360,000 | EBI2 beta-arrestin recruitment, luminescence, 7a,25-OHC stimulated | inhibition, % at 5 µM; in the data active = inhibition above about 38%;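 note: enzyme fragment complementation signal reports receptor beta-arrestin coupling in cells; 0% = agonist plus DMSO wells and 100% = wells without agonist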
AHR act – human AHR activation | P35869 | AHR-responsive luciferase reporter cells, luminescence | activation, % at 5 µM | hit rate 2.5% among 320,000; in the data active = activation above about 47%;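 note: 0% = vehicle wells and 100% = reference agonist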
SENP6 block – SENP6 protease inhibition | Q9GZR1 | Recombinant SENP6 catalytic domain, aminoluciferin luminescence | inhibition, % at 10 µM | hit rate 1.8% among 330,000 | AID 2599;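 active = inhibition above about 50% at the single tested dose, limit read from the data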;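 note: plate controls were DMSO wells with enzyme for no effect and DMSO wells lacking enzyme for full effect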
SENP7 inh – inhibitors of human SENP7 protease; Q9BQF6; recombinant SENP7, Z-RLRGG-aminoluciferin luminescence, 40 min; inhibition, % at 5 µM; hit rate 1.5% among 330,000; AID 434973;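 active = inhibition above about 50% at the single test dose, limit read from the data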;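 note: plate controls were DMSO with enzyme for no effect and no enzyme buffer wells for full effect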
Target sequence (Q9BQF6 706-1050 limits assumed): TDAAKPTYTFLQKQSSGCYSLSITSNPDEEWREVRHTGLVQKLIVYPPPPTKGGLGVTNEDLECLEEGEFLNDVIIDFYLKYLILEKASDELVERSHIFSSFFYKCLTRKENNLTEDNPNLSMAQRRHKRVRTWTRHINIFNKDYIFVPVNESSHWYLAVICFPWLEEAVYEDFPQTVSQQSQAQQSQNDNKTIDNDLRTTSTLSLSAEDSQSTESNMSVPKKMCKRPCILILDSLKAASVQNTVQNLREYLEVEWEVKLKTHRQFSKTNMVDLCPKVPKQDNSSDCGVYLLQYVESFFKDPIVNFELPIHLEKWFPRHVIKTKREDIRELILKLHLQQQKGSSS
SENP8 block-2 – blocks human SENP8 cleavage of Nedd8 substrate. Q96LD8. inhibition, % at 20 µM. hit rate 0.64% among 360,000. recombinant SENP8, Nedd8 substrate fluorescence; in the data active = inhibition mostly above about 40%, no sharp cut-off; inactive = mostly below about 27%
EBI2 conf – confirmation of human EBI2 receptor antagonists | shares compounds with EBI2 antag | EBI2 beta-arrestin luminescence, 7a,25-OHC antagonism | inhibition, % at 5 µM | hit rate 29% among 2,400;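 active = inhibition of at least 50%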
EBI2 ag – activates EBI2, counter-screen for EBI2 antagonists; shares compounds with EBI2 antag; EBI2-expressing cells, agonist mode, luminescence, 60 min; 0% vehicle, 100% 7α,25-dihydroxycholesterol control; activation, % at 5 µM; 2,400 tested, under 10 active;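 active = activation of at least 50%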
bGal cs – beta-galactosidase inhibition counter-screen; shares compounds with EBI2 antag; purified beta-galactosidase, luminescent Galacton Star, 15 min; inhibition, % at 5 µM; hit rate 1% among 2,400;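 active = replicate-average signal at least 3 plate SD below neutral wells, shown as high inhibition, flagging enzyme-inhibiting false positives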;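 note: 0% = DMSO wells with enzyme and 100% = wells lacking enzyme; higher means stronger loss of beta-gal luminescence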
An asterisk follows results filed as active; x = no result shown. This is a sample that favours compounds with a hit; in the whole collection about 5% have one here.

SMILES	SENP8 block-1	EBI2 antag	AHR act	SENP6 block	SENP7 inh	SENP8 block-2	EBI2 conf	EBI2 ag	bGal cs
COc1ccc(C(=O)Nc2ccc(O)c3ccccc23)cc1	-0.7	-8.5	38.6	-4.1	11.0	24.6	x	x	x
COC(=O)c1ccc(N2CCC(c3cc(-c4ccc(OC)cc4)n[nH]3)CC2)c([N+](=O)[O-])c1	-13.7	49.5*	-1.0	4.3	-7.5	18.4	6.2	-0.2	6.0
Cc1cccc(CSc2nc3c(cc2C#N)CCC3)c1	-5.2	9.6	-2.3	-4.8	-10.4	3.5	x	x	x
O=c1c2ccccc2nnn1CSc1nc2ccccc2[nH]1	-7.3	-2.0	3.5	23.3	-2.6	25.8	x	x	x
CC(C)(C)OC(=O)N(CCc1ccccc1)Cc1ccc(OCc2cccc(NC(=O)/C=C/c3ccccc3)c2)cc1	x	58.9*	x	x	x	16.1	15.3	1.4	4.9
CCOC(=O)CCCCCC(=O)Nc1ccc2c(c1)C(=O)N([C@@H](C)CO)C[C@@H](C)[C@H](CN(C)C(=O)Nc1ccccc1)OCCCC[C@H](C)O2	x	-0.7	x	x	x	-0.2	x	x	x
O=C(Nc1ccc2c(c1)OCO2)N1CCN(c2ccccc2Cl)CC1	-4.6	50.4*	27.0	-1.8	0.9	5.8	37.3	-0.7	3.4
Cc1cc(=O)[nH]c2c(C)c(N)ccc12	4.0	-3.3	0.4	8.4	0.8	-305.0	x	x	x
O=C(NCc1ccccn1)C1Nc2ccc(C(F)(F)F)cc2C2C=CCC12 (stereo unspecified)	-6.4	8.5	6.0	-15.6	15.0	-2.5	x	x	x
COc1cc2ccccc2cc1C(=O)Nc1ccc(Cc2ccncc2)cc1	-10.1	47.9*	46.5	-15.2	-2.0	0.5	38.7	1.5	1.1
CC(C#Cc1ccc2c(c1)COc1c3ccccc3nn1-2)OC(C)(C)C (stereo unspecified)	-13.3	1.7	-2.4	-3.9	-15.2	-5.9	x	x	x
O=C(COc1ccc(Cl)cc1)N1CCN(c2ncccn2)CC1	-10.0	72.6*	-0.2	-42.1	-7.0	13.0	58.1*	2.0	-1.8
COc1ccc(/C=C2\SC(N3CCc4ccccc4C3)=NC2=O)cc1	-1.4	36.8	-0.2	-1.2	0.2	-24.2	x	x	x
Cc1ccc2oc(=O)n(CCCOc3ccccc3C)c2c1	-3.2	43.6*	-3.1	-31.2	14.2	5.2	39.3	0.5	8.1
CCCCCC(=O)NCc1c(C(F)(F)F)nn(C)c1N1CCOCC1	-7.3	0.8	-0.2	-15.1	-11.2	3.2	x	x	x
O=C(Nc1ccc(F)cc1)Nc1nnc(Cc2ccccc2F)s1	12.8	3.9	12.3	4.0	-9.8	16.1	x	x	x
Cc1ccc(NC(=O)N2CCC(O)(c3ccc(Cl)cc3)CC2)cc1	-3.0	77.9*	1.4	-1.7	4.5	8.2	75.3*	0.0	9.2
Cc1ccnc(N/N=C/c2ccccc2)n1	-4.1	1.2	16.5	33.2	34.3	5.3	x	x	x
O=C(O)c1ccc(Cl)c(S(=O)(=O)Nc2ccc(OCc3ccccc3)cc2)c1	2.7	15.2	-0.5	-18.5	6.9	2.7	x	x	x
CCOC(=O)Nc1ccc2c(CN3CCN(S(=O)(=O)c4ccc(C(C)C)cc4)CC3)cc(=O)oc2c1	-10.6	54.8*	-0.5	-15.0	8.5	-248.8	10.1	-0.5	-12.3
Clc1ccc(-c2csc3ncnc(N4CCc5ccccc5C4)c23)cc1	-7.0	44.4*	-1.2	6.7	-11.2	8.7	24.4	-1.6	-8.8
c1ccc(Oc2ncnc3oc(-c4ccccc4)cc23)cc1	-1.4	50.1*	5.2	-17.1	-8.2	-10.7	47.2	-0.2	3.0
CC(C)(C)C1CCc2onc(C(=O)Nc3cnn(Cc4ccc(F)cc4)c3)c2C1 (stereo unspecified)	-1.2	44.0*	-5.5	-9.1	-1.4	12.3	8.5	-1.5	-7.4
CCc1ccc(NC(=O)c2ccc(F)c(S(=O)(=O)N(CC)c3ccccc3)c2)cc1	-1.3	44.7*	1.2	8.5	11.4	10.0	37.8	-1.2	-22.2
CCCc1c(-c2ccccc2Br)ncn1Cc1ccccc1OC	x	8.7	x	x	x	10.1	x	x	x
SMILES	SENP8 block-1	EBI2 antag	AHR act	SENP6 block	SENP7 inh	SENP8 block-2	EBI2 conf	EBI2 ag	bGal cs
O=C1NC(=Nc2ccccc2)S/C1=C\c1cccnc1	-2.5	44.6*	9.2	-4.3	-13.3	1.3	50.9*	-0.8	-6.0
CCOc1ccc(NC(=O)NC2CCCc3ccccc32)cc1 (stereo unspecified)	-4.1	3.8	14.5	-9.8	6.2	7.7	x	x	x
Cc1cccc(Oc2nc3ccccn3c(=O)c2/C=C(\C#N)C(=O)NC2CCS(=O)(=O)C2)c1 (stereo unspecified)	8.6	45.0*	13.6	1.7	1.3	-434.8	53.3*	-0.2	-17.8
Cc1cc(C)c(S(=O)(=O)N2CCN(C(=O)c3ccc(-n4cncn4)c([N+](=O)[O-])c3)CC2)c(C)c1	-8.3	72.3*	0.1	-4.6	7.5	0.5	34.6	-0.9	-7.5
O=C(O)/C(=C\c1ccccc1OC(F)F)Sc1nnc(-c2ccc(F)cc2)o1	6.8	0.9	0.1	-12.9	-1.9	25.2	x	x	x
OCCCNc1ncnc2c1ncn2[C@H]1CN(Cc2ccc(-c3ccccc3)cc2)C[C@@H](CO)O1	x	-8.5	x	x	x	0.9	x	x	x
Cc1nc(N2CCC(C)CC2)c2c(C)c(C(=O)Nc3ccccc3C(F)(F)F)sc2n1	-9.5	45.1*	2.3	2.2	-15.3	-373.6	14.7	-0.2	-9.9
COc1ccc(/C(N)=N/OC(=O)c2cccs2)cc1OC	-1.3	-1.3	6.2	-7.6	-2.7	1.9	x	x	x
O=C(CN1CCN(S(=O)(=O)c2ccc(Cl)cc2)CC1)Nc1ccc2c(c1)OCO2	-6.2	10.8	-0.5	4.5	6.5	10.6	x	x	x
CCCNC(=O)N(C)C[C@H]1Oc2cc(Br)ccc2S(=O)(=O)N([C@@H](C)CO)C[C@@H]1C	x	9.6	x	x	x	10.6	x	x	x
O=C(NC(c1ccc(F)cc1)c1ccc2ccccc2n1)C1CCN(CCOc2ccc(Cl)cc2)CC1 (stereo unspecified)	x	72.7*	x	x	x	-15.1	51.5*	1.3	4.4
Cn1ccnc1C(=O)c1cc(SCC(=O)NCc2ccccc2)nc2ccccc12	-3.0	44.1*	1.5	-7.3	-6.5	-0.4	-6.9	1.1	3.0
CCCc1c(C(=O)N/N=C/c2c[nH]c3ccccc23)nnn1-c1nonc1N	x	42.8*	x	x	x	-106.6	35.8	-0.3	-17.7
CCc1nc2ccc(C(=O)NCCOc3ccc(OC)cc3)cn2c1N(C)CCCc1ccccc1	x	58.4*	x	x	x	2.1	42.9	-1.0	-8.4
O=C(O)CCCCCN1C(=O)/C(=C/c2cn(-c3ccccc3)nc2-c2cccs2)SC1=S	x	22.7	x	x	x	19.5	x	x	x
CC(C)C[C@H]1CNC(=S)N1C[C@H]1CCCN1C[C@H](CC(C)C)N1C[C@H](Cc2ccc(O)cc2)N(CCc2ccccc2)C1=S	x	43.5*	x	x	x	8.4	14.2	0.8	8.4

Compound activity from PubChem.
